Measured values as given in PubChem BioAssay.
Calls of active or inactive are those of the source.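 The calls were made as follows, unless noted: active = fluorescence slope after compound addition differing from the mean of all screened samples at 99.7% confidence, in either direction; inactive = the rest.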

What follows are compounds tested against Voltage-gated potassium channel subunit beta-2 (Rattus norvegicus) (UniProt P62483) (assay: enhancers of rat Kvbeta2 NADPH turnover – biochemical, NADPH fluorescence, primary screen (AID 623;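 active = NADPH fluorescence slope more negative than the mean of all samples by about 3 SD, 99.7% confidence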;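 also: fluorescence intensity change per second fitted from 20 to 320 s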)). Settings: Recombinant KvBeta, NADPH fluorescence decrease slope, 10 min; at 10 µM; hits give low values.
Sequence of Voltage-gated potassium channel subunit beta-2 (Rattus norvegicus) (P62483 whole entry, looked up): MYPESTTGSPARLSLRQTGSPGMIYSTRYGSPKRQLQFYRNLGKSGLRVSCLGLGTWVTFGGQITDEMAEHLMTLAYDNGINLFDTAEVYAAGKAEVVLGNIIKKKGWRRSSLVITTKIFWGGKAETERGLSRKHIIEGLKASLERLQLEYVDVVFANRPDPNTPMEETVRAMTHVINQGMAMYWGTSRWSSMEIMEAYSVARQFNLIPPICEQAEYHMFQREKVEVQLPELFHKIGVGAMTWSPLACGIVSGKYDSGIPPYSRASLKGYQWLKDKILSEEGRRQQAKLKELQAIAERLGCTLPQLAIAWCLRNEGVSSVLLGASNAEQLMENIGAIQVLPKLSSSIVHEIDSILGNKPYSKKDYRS

NADPH fluorescence slope, inactive:
COc1cc(NS(=O)(=O)c2ccc(N)cc2)nc(OC)n1 -7e-05
C=CCSc1nnc2n(CCc3ccccc3)c(=O)c3c4c(sc3n12)COC(C)(C)C4 -1.2e-05
COc1c2occc2c(OC)c2c(=O)cc(C)oc12 -4.4e-05
CCCn1c(=O)c2[nH]c(C3CCCC3)nc2n(CCC)c1=O -7.8e-05
CCOC(=O)Cc1nnc(Nc2cccc(O)c2)c2ccccc12 -9.4e-05
COc1ccc(C(=O)Cn2c(N3CCCCC3)nc3c2c(=O)n(C)c(=O)n3C)cc1OC -9.5e-05
CCn1cc(C(=O)O)c(=O)c2cc(F)c(N3CCNCC3)nc21 -5.7e-05
Cc1ccc(S(=O)(=O)NC(=O)NN2CCCCCC2)cc1 -5.8e-05
Cn1c(/C(C#N)=C/Nc2ccccn2)nc2ccccc21 -0.000107
COc1ccc(CNc2oc(COc3ccccc3Cl)nc2C#N)cc1 -9.3e-05
CC(NC(=O)NCCCC(=O)O)(C(F)(F)F)C(F)(F)F -1.9e-05
CC(NC(=O)Nc1nccs1)(C(F)(F)F)C(F)(F)F -3.5e-05
CCC1CCCCN1c1nc(-c2ccncc2)nc2ccccc12 (stereo not drawn) -0.000148
C=C(C)C1Cc2c(C)nn(-c3nc(C)cc(C)n3)c2C1 (stereo not drawn) -3.5e-05
CCCCOc1ccc(CC(=O)NO)cc1 -4.3e-05
COC(=O)c1cc(Br)c(=O)n(-c2nccs2)c1 -5.6e-05
Cc1ccc(NC(=O)CSC2=C(C#N)C(c3ccc4c(c3)OCO4)CC(=O)N2)cc1C (stereo not drawn) -2.7e-05
CCN(CC)C(=O)c1sc2nc(-c3cccs3)cc(-c3cccs3)c2c1N 0
Cc1ccc(-c2nnc(-c3cccc(Br)c3)o2)cc1 -9.8e-05
CCCCOc1ccc(C(=O)Nc2ccc(N3CCN(C(C)=O)CC3)cc2)cc1 1.1e-05
CCN(CC)CCNC(=O)c1ccc(NC(C)=O)cc1 -5.7e-05
COC(=O)c1ccccc1NC(=O)CSc1nnc(-c2ccncc2)o1 -4.2e-05
CN(C)C(CN1C(=O)C2CC=CCC2C1=O)c1cn(C)c2ccccc12 (stereo not drawn) -2.6e-05
CCOc1cc(C2Nc3ccccc3C(=O)N2c2ccccc2OC)ccc1O (stereo not drawn) -3.8e-05
Cc1cn2c(-c3ccncc3)nnc2s1 -0.000121
COc1ccc(/C(O)=C2/C(=O)C(=O)N(CCN(C)C)C2c2ccccn2)cc1OC (stereo not drawn) -8.1e-05
Cc1oc2nc(SCCCC(=O)NCCCO)nc(N)c2c1C -1.7e-05
C[C@@H]1CCC[C@H](C)N1NC(=O)c1ccc(Cl)c(S(N)(=O)=O)c1 -5.1e-05
O=C(CCCN1C(=O)c2ccccc2C1=O)N1CCC(c2ccccc2)C1 (stereo not drawn) -7.2e-05
O=C1C2CC=C(Cl)CC2C(=O)N1CNc1ccccn1 (stereo not drawn) -1.4e-05
COCCNC(=O)c1c(N)n(/N=C/c2cccs2)c2nc3ccccc3nc12 -9.2e-05
COC(=O)CC1SC(=O)NC1=O (stereo not drawn) -0.000171
N#Cc1nc(COc2ccc(Br)cc2)oc1N1CCCC1 -7e-05
CCOC(=O)C1CCN(C(C)=C2C(=O)c3ccccc3C2=O)CC1 -3.2e-05
CCSc1nnc(NC(=O)C(CC)(C(F)(F)F)C(F)(F)F)s1 -4.4e-05
N#CC1=C(N)OC2=C(C(=O)CCC2)C1CCc1ccccc1 (stereo not drawn) -1.3e-05
Cc1cc(OCC(=O)Nc2ccc3oc(-c4ccncc4)nc3c2)ccc1Cl -1.3e-05
CCSc1nc(O)c(C2OC(=O)c3c2ccc(OC)c3OC)c(=O)n1-c1ccccc1 (stereo not drawn) -4.4e-05
Cc1c(C)c2cc(Cl)c(O)c(CN3CCCCC3)c2oc1=O -2.2e-05

The compounds below were run against Alpha-2C adrenergic receptor (Homo sapiens) (UniProt P18825) (assay: compounds altering alpha2C-coupled GIRK flux – cell-based, HEK293 alpha2C/GIRK1/2, thallium flux, primary screen (AID 624;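 also: slope of fluorescence ratio to pre-addition baseline per second over 15 to 24 s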)). Settings: thallium flux BTC fluorescence, at 10 µM, actives lie on both sides.
Sequence of Alpha-2C adrenergic receptor (Homo sapiens) (P18825 whole entry, looked up): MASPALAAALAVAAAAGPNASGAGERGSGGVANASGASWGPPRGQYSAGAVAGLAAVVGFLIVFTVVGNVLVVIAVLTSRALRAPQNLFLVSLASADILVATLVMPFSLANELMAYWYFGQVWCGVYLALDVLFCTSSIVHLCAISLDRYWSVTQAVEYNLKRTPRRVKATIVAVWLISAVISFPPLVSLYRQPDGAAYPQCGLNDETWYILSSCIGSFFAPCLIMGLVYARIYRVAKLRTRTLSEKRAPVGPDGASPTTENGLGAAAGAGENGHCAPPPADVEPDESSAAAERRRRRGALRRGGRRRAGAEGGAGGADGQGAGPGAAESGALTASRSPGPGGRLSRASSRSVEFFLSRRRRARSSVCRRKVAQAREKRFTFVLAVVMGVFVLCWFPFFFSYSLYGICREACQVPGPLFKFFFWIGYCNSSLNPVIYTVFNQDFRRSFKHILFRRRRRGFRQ

slope, inactive:
COc1cc(NS(=O)(=O)c2ccc(N)cc2)nc(OC)n1 0.00564
C=CCSc1nnc2n(CCc3ccccc3)c(=O)c3c4c(sc3n12)COC(C)(C)C4 0.00563
COc1c2occc2c(OC)c2c(=O)cc(C)oc12 0.00425
CCCn1c(=O)c2[nH]c(C3CCCC3)nc2n(CCC)c1=O 0.00398
CCOC(=O)Cc1nnc(Nc2cccc(O)c2)c2ccccc12 0.00496
COc1ccc(C(=O)Cn2c(N3CCCCC3)nc3c2c(=O)n(C)c(=O)n3C)cc1OC 0.00577
CCn1cc(C(=O)O)c(=O)c2cc(F)c(N3CCNCC3)nc21 0.00463
Cc1ccc(S(=O)(=O)NC(=O)NN2CCCCCC2)cc1 0.00471
Cn1c(/C(C#N)=C/Nc2ccccn2)nc2ccccc21 0.00613
COc1ccc(CNc2oc(COc3ccccc3Cl)nc2C#N)cc1 0.00797
CC(NC(=O)NCCCC(=O)O)(C(F)(F)F)C(F)(F)F 0.00567
CC(NC(=O)Nc1nccs1)(C(F)(F)F)C(F)(F)F 0.00627
CCC1CCCCN1c1nc(-c2ccncc2)nc2ccccc12 (stereo not drawn) 0.00736
C=C(C)C1Cc2c(C)nn(-c3nc(C)cc(C)n3)c2C1 (stereo not drawn) 0.00521
CCCCOc1ccc(CC(=O)NO)cc1 0.00497
COC(=O)c1cc(Br)c(=O)n(-c2nccs2)c1 0.00443
Cc1ccc(NC(=O)CSC2=C(C#N)C(c3ccc4c(c3)OCO4)CC(=O)N2)cc1C (stereo not drawn) 0.00695
CCN(CC)C(=O)c1sc2nc(-c3cccs3)cc(-c3cccs3)c2c1N 0.00378
Cc1ccc(-c2nnc(-c3cccc(Br)c3)o2)cc1 0.00623
CCCCOc1ccc(C(=O)Nc2ccc(N3CCN(C(C)=O)CC3)cc2)cc1 0.00636
CCN(CC)CCNC(=O)c1ccc(NC(C)=O)cc1 0.00544
COC(=O)c1ccccc1NC(=O)CSc1nnc(-c2ccncc2)o1 0.00552
CN(C)C(CN1C(=O)C2CC=CCC2C1=O)c1cn(C)c2ccccc12 (stereo not drawn) 0.00544
CCOc1cc(C2Nc3ccccc3C(=O)N2c2ccccc2OC)ccc1O (stereo not drawn) 0.0046
Cc1cn2c(-c3ccncc3)nnc2s1 0.0059
COc1ccc(/C(O)=C2/C(=O)C(=O)N(CCN(C)C)C2c2ccccn2)cc1OC (stereo not drawn) 0.00777
Cc1oc2nc(SCCCC(=O)NCCCO)nc(N)c2c1C 0.00668
C[C@@H]1CCC[C@H](C)N1NC(=O)c1ccc(Cl)c(S(N)(=O)=O)c1 0.00499
O=C(CCCN1C(=O)c2ccccc2C1=O)N1CCC(c2ccccc2)C1 (stereo not drawn) 0.00674
O=C1C2CC=C(Cl)CC2C(=O)N1CNc1ccccn1 (stereo not drawn) 0.00475
COCCNC(=O)c1c(N)n(/N=C/c2cccs2)c2nc3ccccc3nc12 0.00574
COC(=O)CC1SC(=O)NC1=O (stereo not drawn) 0.00686
N#Cc1nc(COc2ccc(Br)cc2)oc1N1CCCC1 0.00386
CCOC(=O)C1CCN(C(C)=C2C(=O)c3ccccc3C2=O)CC1 0.00587
CCSc1nnc(NC(=O)C(CC)(C(F)(F)F)C(F)(F)F)s1 0.00447
N#CC1=C(N)OC2=C(C(=O)CCC2)C1CCc1ccccc1 (stereo not drawn) 0.00639
Cc1cc(OCC(=O)Nc2ccc3oc(-c4ccncc4)nc3c2)ccc1Cl 0.00694
CCSc1nc(O)c(C2OC(=O)c3c2ccc(OC)c3OC)c(=O)n1-c1ccccc1 (stereo not drawn) 0.00632
Cc1c(C)c2cc(Cl)c(O)c(CN3CCCCC3)c2oc1=O 0.00419
